DAT uptake mod: changed hDAT dopamine uptake under cocaine IC80, either direction, primary screen, cocaine antagonist project, cell-based, LLC-PK1 hDAT, [14C]-dopamine uptake, MLSMR | Sodium-dependent dopamine transporter (Homo sapiens), Q01959 | LLC-PK1 hDAT cells, [14C]-dopamine uptake with cocaine IC80; actives deviate in either direction | B-score at 10 µM | actives 1.3% (n = 110,000);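 active = Z score or B-score, a plate-position-corrected score, falls beyond the plate's 99.7% confidence bounds, in either direction; inactive = both scores lie inside the 99.7% bounds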
PKA kinase inh: inhibitors of human PKA kinase activity, primary screen, biochemical, ATP-depletion luminescence, Kemptide substrate. PKA Kemptide phosphorylation, Kinase-Glo ATP luminescence. inhibition, % at 6 µM. actives 0.1% (n = 65,000);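 active = inhibition above the screen-wide mean inhibition plus 3 SD, cut at about 21% in these data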
D1 mod: D1 CRE-luciferase signal change, two-sided – cell-based, HEK293 D1, dopamine EC30, D1 allosteric modulator project, primary screen; B-score at 10 µM; dopamine EC30 potentiation; actives deviate in either direction; actives 5.9% (n = 58,000);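 active = luminescence count or its row- and column-corrected plate score outside the 99.7% band of the plate's sample wells, on either side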
Target sequence (P21728 whole entry, looked up): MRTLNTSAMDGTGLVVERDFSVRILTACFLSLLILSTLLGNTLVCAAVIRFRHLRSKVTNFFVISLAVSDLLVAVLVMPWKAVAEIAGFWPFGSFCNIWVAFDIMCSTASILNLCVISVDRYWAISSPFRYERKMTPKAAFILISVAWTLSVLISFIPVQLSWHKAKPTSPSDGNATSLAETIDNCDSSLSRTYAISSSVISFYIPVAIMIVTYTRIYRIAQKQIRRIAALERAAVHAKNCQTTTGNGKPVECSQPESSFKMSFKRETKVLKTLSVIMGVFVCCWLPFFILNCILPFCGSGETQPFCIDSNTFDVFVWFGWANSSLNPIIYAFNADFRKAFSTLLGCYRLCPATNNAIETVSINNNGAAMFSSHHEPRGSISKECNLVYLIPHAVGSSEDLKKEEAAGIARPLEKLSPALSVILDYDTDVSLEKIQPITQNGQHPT
ROCK2 blocker: inhibitors of human ROCK2 kinase, primary screen, biochemical, high-throughput, luminescence | Rho-associated protein kinase 2 (Homo sapiens), O75116 | purified ROCK2, Kinase-Glo ATP depletion luminescence | inhibition, % at 6 µM | actives 0.35% (n = 60,000);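 active = inhibition above the screen-wide mean inhibition plus 3 SD, cut at about 18% in these data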
Of the large screens only hits and unclear results are named; the others gave an inactive call. Shown is part of a subset that was picked to be rich in hits.

CCNc1nc(N2CCCCC2)nc(-n2nnc(C(=O)OCC)c2C)n1	DAT uptake mod 2.8
COC(=O)c1cc2c(C)c(C)c3ccccn3c-2c1C(=O)OC	DAT uptake mod -9.1 (no result: PKA kinase inh, D1 mod, ROCK2 blocker)
CCOC(=O)NC(NC(=S)Nc1ccccc1[N+](=O)[O-])C(Cl)(Cl)Cl (stereo not given)	DAT uptake mod -3.5 (no result: PKA kinase inh, D1 mod, ROCK2 blocker)
CCOC(=O)COn1c(=O)c(=O)n(O)c2ccccc21	none
COc1ccccc1N1CCN(C(c2ccc(F)cc2)c2nnnn2C(C)C)CC1 (stereo not given)	none
COc1cc(O)c(C(CCN2CCCC(C)C2)c2ccc(N(C)C)cc2)c(OC)c1 (stereo not given)	DAT uptake mod 2.2 (no result: PKA kinase inh, D1 mod, ROCK2 blocker)
Cc1c(NS(C)(=O)=O)c(=O)n(-c2ccccc2)n1C	none
Cc1cc(C(=O)Nc2nc3c(s2)CCCC3)no1	D1 mod -3.8
COc1cccc(N2CC(C(=O)Nc3ccc(C(=O)OC(C)C)cc3)CC2=O)c1 (stereo not given)	DAT uptake mod 3.2
CCOC(=O)N1CCN(C(c2cccc(OC)c2)c2sc3nc(C)nn3c2O)CC1 (stereo not given)	D1 mod -6.8
Cc1cccc(NC(=O)CSc2n[nH]c(-c3ccncc3)n2)c1	PKA kinase inh 21
CCOC(=O)Cc1csc(SCC(=O)c2c(N)n(CC(C)C)c(=O)n(C)c2=O)n1	D1 mod -3.9
COc1ccc(C2CC(=O)c3c([nH]c(C(=O)OC(C)C)c3C)C2)cc1OC (stereo not given)	none (no result: DAT uptake mod, ROCK2 blocker)
CC(=O)N(C)C1=C(N2CCOCC2)C(=O)c2ccccc2C1=O	DAT uptake mod -4.3 (no result: PKA kinase inh, D1 mod, ROCK2 blocker)
CC(=O)Oc1cccc(N2C(=O)C3C4C=CC(C4=C(C)C)C3C2=O)c1 (stereo not given)	DAT uptake mod -9
CCCC(=O)N1CCN(c2nc(CC(C)C)c3c(c2C#N)CCC3)CC1	DAT uptake mod 2.6
CCC(c1ccccc1)c1nc(-c2ccccn2)no1 (stereo not given)	D1 mod -7.1
Cc1ccc(C(=O)N[C@@H](C)CN2C3=NC[C@H](C)N3C[C@H]2Cc2ccc(O)cc2)cc1Br	none (no result: PKA kinase inh, D1 mod, ROCK2 blocker)
O=c1[nH]c2ccccc2n2c(-c3ccncc3)nnc12	none (no result: PKA kinase inh, D1 mod, ROCK2 blocker)
CCc1[nH]c(=O)c(C#N)c2c1CSC(C)(C)C2	none (no result: D1 mod)
CCOC(=O)c1c(C)c(C(=O)Nc2ccccc2)c(C)n1CC	none (no result: DAT uptake mod)
Cc1ccc(Cn2cc(SCC(N)=O)c3ccccc32)cc1	none (no result: PKA kinase inh, D1 mod, ROCK2 blocker)
CC(=O)Nc1ccc(S(=O)(=O)NCc2ccc(C(=O)NC(C)c3ccccc3)cc2)cc1 (stereo not given)	none (no result: PKA kinase inh, D1 mod, ROCK2 blocker)
COC(=O)CCC(=O)OC1(C)C(=O)C=C2C=C(C3CC3)N(Cc3ccccc3)C=C2C1=O (stereo not given)	DAT uptake mod -2.3 (no result: PKA kinase inh, D1 mod, ROCK2 blocker)
COC(=O)c1c(N)n(-c2cc(OC)cc(OC)c2)c2nc3ccccc3nc12	D1 mod 3.3 (no result: DAT uptake mod)
CCOc1ccc(C2/C(=C(/O)c3ccc(OC)cc3)C(=O)C(=O)N2c2cc(C)on2)cc1OC (stereo not given)	DAT uptake mod 3.6
C=CCOC(=O)c1[nH]c2c(c1C)C(=O)CC(c1cc(OC)c(OC)c(OC)c1)C2 (stereo not given)	D1 mod -3.2
O=C(Cc1ccccc1)Nc1ccc(C(=O)O)cc1	none
CN1CCC(=C2c3ccccc3CC(=O)c3sccc32)CC1	D1 mod -6.8
CN(C)CCCC1(c2ccc(F)cc2)OCc2cc(C#N)ccc21 (stereo not given)	none (no result: DAT uptake mod)
C=CCn1c(/N=C/c2ccc(N(C)C)cc2)nc2ccccc21	none
CC(CCc1ccco1)NC(=O)Nc1cccc(F)c1 (stereo not given)	DAT uptake mod -2.6
Cc1ccc(NC(=O)/C(=C\c2ccc3c(c2)OCO3)NC(=O)c2ccco2)cc1	none (no result: PKA kinase inh, D1 mod, ROCK2 blocker)
NC(=O)C1CCN(c2ncnc3c(-c4ccccc4)nsc23)CC1	DAT uptake mod -7.2
COc1ccc(SC[C@H](CC(C)C)N2CCN(CCc3ccccc3)CCC2=O)cc1	none (no result: PKA kinase inh, D1 mod, ROCK2 blocker)
Cc1ccccc1Nc1nc(-c2sc(NC(=O)c3ccccc3)nc2C)cs1	DAT uptake mod 2.5 (no result: PKA kinase inh, D1 mod, ROCK2 blocker)
N#CC1=C(N)Oc2cc(O)ccc2C1c1ccncc1 (stereo not given)	ROCK2 blocker 21 (no result: D1 mod)
Cc1cc(C)n(-c2ccc(C(=O)N3CCc4ccccc43)cc2)n1	none
O=C(NCCc1ccccc1)C(=O)c1c(-c2ccccc2)[nH]c2ccccc12	none (no result: PKA kinase inh, D1 mod, ROCK2 blocker)
Cc1c(NC(=O)Cn2cnc3c(=O)n(C)c(=O)n(C)c32)cccc1-c1nc2ccccc2o1	none (no result: DAT uptake mod)
CCCCn1c(CN2CCN(c3ccc(F)cc3)CC2)nc2c1c(=O)n(C)c(=O)n2C	D1 mod -2.6
Cc1ccc(C(=O)NCCSC2CCCCC2)cc1S(=O)(=O)Nc1ccccc1	none (no result: PKA kinase inh, D1 mod, ROCK2 blocker)
COc1cc(/C=N/NC(=O)CCc2c(C)n[nH]c2C)ccc1O	DAT uptake mod -9.4 (no result: PKA kinase inh, D1 mod, ROCK2 blocker)
CC(C)CC(=O)O/N=C1\C(=O)N(Cc2ccc(Cl)cc2)c2ccc([N+](=O)[O-])cc21	none (no result: PKA kinase inh, D1 mod, ROCK2 blocker)
Cc1ccccc1Nc1nc(-c2sc(NC(=O)c3cccc(Cl)c3)nc2C)cs1	DAT uptake mod 1.7 (no result: PKA kinase inh, D1 mod, ROCK2 blocker)
CCOc1ccc(-c2[nH]ncc2Oc2ccccc2OC)c(O)c1	none
COc1cccc(-c2cc(C(=O)Nc3cnn(Cc4ccc(F)cc4)c3)no2)c1	D1 mod -3
N#Cc1cc2c(nc1SCc1ccncc1)CCC2	ROCK2 blocker 58
COc1cc2[nH]c3c(N4CCN(c5ccccn5)CC4)ncnc3c2cc1OC	D1 mod -4.8
CCOc1ccccc1NC(=O)N1CCC(n2nnc3cc(C)ccc32)CC1	DAT uptake mod 2.4 (no result: D1 mod)
CCn1cnc2c1c(=O)n(CC(=O)Nc1cc(C)on1)c(=O)n2Cc1ccccc1	none
CC(O)(CC(=O)O)CC(=O)O	none (no result: PKA kinase inh, D1 mod, ROCK2 blocker)
CC(C)C(=O)Nc1cccc(-c2cnc3ccccc3n2)c1	DAT uptake mod 2.7 (no result: PKA kinase inh, D1 mod, ROCK2 blocker)
COc1ccc(CNS(=O)(=O)c2ccccc2Br)cc1	none (no result: PKA kinase inh, D1 mod, ROCK2 blocker)
CCOC(=O)c1ccc2c(c1)nc(COc1ccc3ccccc3c1)n2CC	none (no result: PKA kinase inh, D1 mod, ROCK2 blocker)
CCOC(=O)C1=C(C)N(CCCC(=O)O)C(=O)NC1c1ccccc1OC(=O)c1cccs1 (stereo not given)	none (no result: PKA kinase inh, D1 mod, ROCK2 blocker)
CCOC(=O)c1nn(-c2ccc(C)cc2)cc1C(=O)c1ccccc1	none (no result: PKA kinase inh, D1 mod, ROCK2 blocker)
O=C(Nc1ccc2c(c1)OCO2)c1ccc2nc[nH]c2c1	DAT uptake mod -1.9 (no result: PKA kinase inh, D1 mod, ROCK2 blocker)
O=C(Nc1ccc2c(c1)OCCO2)c1cccnc1	D1 mod -3.2
Cc1ccc(C)c(Cn2nnc3c(=O)[nH]c(C4CCCN(C(=O)C5CCCCC5)C4)nc32)c1 (stereo not given)	DAT uptake mod 4
COc1ccc(-n2ncc3c(NCC(C)C)ncnc32)cc1	D1 mod -4.2
CN(C)c1ccc(/C=N/n2ncc3ccccc32)cc1	D1 mod -3.4 (no result: ROCK2 blocker)
CCOc1ccc2[nH]c(=O)c(C(c3nnnn3Cc3ccco3)N3CCCC(C)C3)cc2c1 (stereo not given)	DAT uptake mod 2.5
COC(=O)C1=C(C)N(CCCC(=O)O)C(=O)NC1c1cccc(OC)c1 (stereo not given)	none (no result: PKA kinase inh, D1 mod, ROCK2 blocker)
Cc1ccc(Cl)cc1NC1=C/C(=N\S(=O)(=O)c2cccs2)c2ccccc2C1=O	DAT uptake mod -3.5 (no result: PKA kinase inh, D1 mod, ROCK2 blocker)
CN1C(C(=O)NCc2cccc(C(F)(F)F)c2)CC2Cn3c(nc4cc5ccccc5cc43)C21 (stereo not given)	DAT uptake mod 1.5 (no result: PKA kinase inh, D1 mod, ROCK2 blocker)
C=CCn1c(SCC(=O)c2cc(C)n(CCOC)c2C)nc2sc(C)c(C)c2c1=O	none (no result: PKA kinase inh, D1 mod, ROCK2 blocker)

High-throughput results as filed in PubChem.
